The campaign covered roughly 340,000 compounds. About 1,400 (0.41%) were called active. Another 4% or so got no clear call; they are omitted. Many of the other results were omitted from the sample, so actives are more common in it than they were. Unmarked numbers belong to inactive results. Calls follow the shape of the full dose curve; cell line not stated here.
% is scaled to controls: 0 for no effect and ±100 for the full control effect; potency is read from the fitted curve at half-maximal effect.

The nature of this assay: qHTS for Antagonists of gsp, the Etiologic Mutation Responsible for Fibrous Dysplasia/McCune-Albright Syndrome: qHTS. Also: nearly all actives have a fitted effect of over 65% in size. The note with it: gsp-mutant cells, cAMP HTRF, 30 min; series mostly up to 76.9 µM; activity change, negative = inhibition: at the top concentration. The method in brief:
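Cells, 2000/well, grown 16–24 h in DMEM 10% FBS with 0.5 mg/ml G418, then compounds plus […] (300 uM addition stock), 30 min at 37C. cAMP read by HTRF (cAMP-d2 and anti-cAMP antibody-K in lysis buffer) after 30 min RT.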
On the technique in general: Quantitative high-throughput screening tests each substance at several concentrations.
In the case of `Cc1cc(NC(=O)COc2ccc([N+](=O)[O-])cc2)no1`, the “activity change, negative = inhibition” value is -1.16%.
As to `O=C(COc1ccc(Cl)cc1[N+](=O)[O-])N1CCCCC1`, the “activity change, negative = inhibition” value was 1.01%.
On the same count and under the same terms, the figure for `Cc1ccc(C(=O)O)c(NC=O)c1OCc1ccccc1` is 3.23%; for `O=c1ccn([C@@H]2O[C@H](CNS(=O)(=O)c3cc4ccccc4s3)[C@@H](O)[C@H]2O)c(=O)[nH]1` it is 5.45%; for `CCCNC(=O)CCn1nc(-c2ccccc2)c2ccccc2c1=O` it is -5.21%.
In the case of `COc1ccc(Cn2cc(CN3CCS(=O)(=O)N(Cc4ccc(-c5cccc(Cl)c5)cc4)C(C)C3=O)nn2)cc1` (stereo not given), the “activity change, negative = inhibition” value is 1.24%.
On the same count and under the same terms, the figure for `O=C(CN1CCCCCC1)Nc1ccc(Br)cc1[N+](=O)[O-]` is 8.23%; for `O=C(Cc1ccc([N+](=O)[O-])cc1)NCCc1ccc2c(c1)OCO2` it is -3.61%.
With `NC1=NOC(=O)C1C1CCCCC1` (stereo not given), the “activity change, negative = inhibition” value was 6.81%.
On the same count and under the same terms, the figure for `COc1ccc(/C=C/C(=O)OCC(=O)N2CCN(S(=O)(=O)c3ccc(C)cc3C)CC2)cc1OC` is -14.6%; for `Cc1nn(-c2ncccn2)c2c1C(=O)CC(C)(C)C2Br` (stereo not given) it is 1.24%.
Take `O=C(NNC(=O)c1ccc2ccccc2c1)c1ccc(Cl)cc1`: the “activity change, negative = inhibition” value is 5.3%.
For the compound `Cc1cc(NC(=O)COn2nnc3ccccc32)no1`, the “activity change, negative = inhibition” value is 1.85%.
Same read-out and setting: the same measure for `COc1ccc(CNC(=O)CN2C(=O)c3ccccc3S2(=O)=O)cc1`: -3.81%.
As for `CC(C)OCCCNc1ncnc2c1[nH]c1ccc(F)cc12`, the Potency was 39.8 µM (active).
`COc1ccc(-c2sc3ccc(OC)cc3c2C#Cc2ccccn2)cc1`: the Potency is 28.2 µM (active).
As for `Cc1nn(-c2ccccc2)c(C)c1NC(=O)COc1ccc(Cl)cc1Cl`, the Potency is 50.1 µM (active).
On to `O=C(NCCc1ccccc1)c1cccc(NC(=O)c2ccccc2)c1`, for which the “activity change, negative = inhibition” value is -1.34%.
Still for that read-out and setting: the figure for `O=C(CCl)NNc1nc(-c2ccccc2)c2cc(Cl)ccc2n1` is -5.34%.
Still for that read-out and setting: the figure for `Cc1ccc(S(=O)(=O)CCC(=O)OCC(=O)N(C)Cc2ccccc2)cc1` is -17.5%.

The values are drawn from PubChem BioAssay AID624288 (National Center for Advancing Translational Sciences (NCATS), 2012).
